Test results taken from PubChem BioAssay (NCATS).
Results filed as inconclusive are left out. The source made the active and inactive calls. Unless noted, how the calls were made is not given here.

Assays:
[1] = qHTS for Activators of Parkin Expression: LOPAC Validation Assay (NLuc Reporter) (AID 720572; active means well fitted curve in the direction sought with a large enough effect; an effect the other way counts as inactive or inconclusive;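 further: 0% = DMSO and 100% = positive control compound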)
Outline: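 Neuronal line stably carrying a FLuc/NLuc coincidence reporter under the Parkin promoter, seeded 24 h, then dosed in 7-point series for 24 h at 37 C. NLuc luminescence read after FLuc; normalized to DMSO and positive control (100%).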

[2] = qHTS for Activators of Parkin Expression: LOPAC Validation Assay (FLuc Reporter) (AID 720573; active means well fitted curve in the direction sought with a large enough effect; an effect the other way counts as inactive or inconclusive; further: potency means the concentration at half of the fitted maximal effect); conditions: Cell line, PRKN promoter firefly luciferase reporter
Outline: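 A neuronal cell line harbouring FLuc and NLuc reporters behind the Parkin promoter was exposed to compounds for 24 h. Firefly luciferase signal, measured after 10 min with detection reagent, was scaled to DMSO and positive-control wells.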

[3] = target: T1, Hexokinase-4 (Homo sapiens) + Glucokinase regulatory protein (Homo sapiens) (UniProt P35557+Q14397); assay: qHTS assay for inhibitors of recombinant human GCK-GKRP interaction: Diaphorase-coupled assay (AID 743205; active means well fitted curve in the direction sought with a large enough effect; an effect the other way counts as inactive or inconclusive)
T1 sequence (P35557 whole entry, looked up): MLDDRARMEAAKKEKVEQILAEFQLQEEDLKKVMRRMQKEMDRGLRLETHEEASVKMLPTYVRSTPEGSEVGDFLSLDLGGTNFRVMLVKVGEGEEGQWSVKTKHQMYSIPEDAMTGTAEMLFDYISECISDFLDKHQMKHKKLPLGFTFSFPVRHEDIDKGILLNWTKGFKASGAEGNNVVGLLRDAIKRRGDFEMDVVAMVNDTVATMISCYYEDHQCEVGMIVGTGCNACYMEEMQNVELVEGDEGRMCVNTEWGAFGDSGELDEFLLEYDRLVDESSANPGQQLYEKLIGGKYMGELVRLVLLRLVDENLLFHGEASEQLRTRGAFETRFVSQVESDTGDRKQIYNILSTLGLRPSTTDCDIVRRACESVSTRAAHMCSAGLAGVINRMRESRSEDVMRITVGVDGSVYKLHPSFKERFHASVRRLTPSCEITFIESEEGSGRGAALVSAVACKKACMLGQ
T1 sequence (Q14397 whole entry, looked up): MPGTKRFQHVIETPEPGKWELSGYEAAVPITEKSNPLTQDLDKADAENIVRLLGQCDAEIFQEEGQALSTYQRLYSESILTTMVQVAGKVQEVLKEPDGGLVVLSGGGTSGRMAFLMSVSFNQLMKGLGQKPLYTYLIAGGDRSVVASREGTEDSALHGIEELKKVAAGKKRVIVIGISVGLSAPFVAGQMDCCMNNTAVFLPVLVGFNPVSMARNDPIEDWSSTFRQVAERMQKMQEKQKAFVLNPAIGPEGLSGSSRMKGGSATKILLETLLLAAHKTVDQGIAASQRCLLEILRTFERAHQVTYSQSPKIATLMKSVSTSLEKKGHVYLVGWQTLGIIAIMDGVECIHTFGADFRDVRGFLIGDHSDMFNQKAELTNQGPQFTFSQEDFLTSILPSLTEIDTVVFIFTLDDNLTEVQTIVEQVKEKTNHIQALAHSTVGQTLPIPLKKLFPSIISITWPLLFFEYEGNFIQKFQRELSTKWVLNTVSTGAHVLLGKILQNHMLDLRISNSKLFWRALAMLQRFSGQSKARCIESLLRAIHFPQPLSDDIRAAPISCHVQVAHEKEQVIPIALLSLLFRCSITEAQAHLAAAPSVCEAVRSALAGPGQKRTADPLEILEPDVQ
Outline: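 Inhibitors of the GCK–GKRP complex relieve GKRP suppression of GCK, detected through a G6PDH–diaphorase cascade reducing resazurin. Human GST-GCK and FLAG-GKRP are used at 10 nM with 5 mM glucose and 0.4 mM ATP.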

[4] = target: T1, Hexokinase-4 (Homo sapiens) + Glucokinase regulatory protein (Homo sapiens); assay: qHTS assay for inhibitors of recombinant human GCK-GKRP interaction: ADP-Glo assay (AID 743206; active means well fitted curve in the direction sought with a large enough effect; an effect the other way counts as inactive or inconclusive;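 further: plate controls were DMSO plus enzyme for no effect and no enzyme for full effect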)
Outline: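 GST-GCK and FLAG-GKRP (15 nM each in the dispensed mix, with 2 uM S6P) react with 0.4 mM ATP and 5 mM glucose (final) in Hepes pH 7.6 for 60 min at room temperature. ADP is measured by ADP-Glo luminescence.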

[5] = target: T1, Hexokinase-4 (Homo sapiens) + Glucokinase regulatory protein (Homo sapiens); assay: qHTS assay for inhibitors of recombinant human GCK-GKRP interaction: HTRF assay (AID 743207; active means well fitted curve in the direction sought with a large enough effect; an effect the other way counts as inactive or inconclusive;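 further: 0% = DMSO with GCK present and -100% = DMSO wells lacking GCK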)
Outline: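 Steps: dispense GCK–GKRP complex (5 nM each, GST- and FLAG-tagged) with 2 uM S6P; pin in compounds; add XL665/Eu-cryptate-labelled antibodies; incubate 60 min at room temperature; read time-resolved FRET at 665 and 615 nm.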

[6] = qHTS Assay for Identifying Gametocytocidal Compounds (AID 743244; active means well fitted curve in the direction sought with a large enough effect; an effect the other way counts as inactive or inconclusive; further: potency means the concentration at half of the fitted maximal effect;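 on max response: on the % scale 0 is the no-effect control and ±100 the full control effect; actives lower the fluorescent signal which means gametocytes are killed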); conditions: P. falciparum 3D7 stage III-V gametocytes, alamarBlue, 72 h; max response: stronger effect = lower value
Outline: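 Fluorescence at Ex 525/Em 598 nm, recorded 24 h after alamarBlue addition, reports residual metabolic activity of 3D7 gametocytes (stages III–V) following 72 h compound exposure at 37 °C, 5% CO2.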

[7] = qHTS profiling of the MIPE4 collection as inhibitors of Plasmodium falciparum (3D7) proliferation (AID 743344);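 further: scaled between DMSO vehicle wells and 0.29 µM artemisinin as full inhibition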; conditions: P. falciparum 3D7 in erythrocytes, SYBR Green DNA fluorescence, 72 h; at 28.5 µM (top of the series) unless noted
Outline: (§1)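 Erythrocytes infected with P. falciparum (0.3% parasitemia, 2.5% hematocrit) incubated with compounds 72 h at 37 C, 5% CO2. Lysis with saponin/Triton buffer containing SYBR Green I, overnight at room temperature in the dark; DNA fluorescence (485/535 nm) normalised to 0.29 uM artemisinin and DMSO.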

[8] = qHTS profiling of the MIPE4 collection as inhibitors of Plasmodium falciparum (DD2) proliferation (AID 743345); conditions: P. falciparum Dd2 in erythrocytes, SYBR Green DNA, 72 h; at 28.5 µM (top of the series) unless noted
Outline: as §1

[9] = qHTS profiling of the MIPE4 collection as inhibitors of Plasmodium falciparum (DD2) proliferation (Rep 2) (AID 743346); conditions: P. falciparum Dd2 in erythrocytes, SYBR Green DNA, 72 h; at 28.5 µM (top of the series) unless noted
Outline: as §1

[10] = qHTS profiling of the MIPE4 collection as inhibitors of Plasmodium falciparum (HB3) proliferation (AID 743347);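 further: plate controls were DMSO vehicle wells for no effect and artemisinin wells for full effect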; conditions: P. falciparum HB3 in erythrocytes, SYBR Green DNA, 72 h; at 28.5 µM (top of the series) unless noted
Outline: as §1

[11] = High-throughput drug toxicity screening in the BPDCN cell line Gen2.2 (AID 1224824); conditions: Gen2.2 BPDCN cells; at 45.8 µM (top of the series) unless noted;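 further: cells exposed to compounds for 48 h before reading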
Outline: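 Gen2.2, 500 cells/well, phenol red-free RPMI/10% FBS/Pen-Strep; 48 h cpd, 37 °C/5% CO2; CTG lum, 15 min RT. Norm: DMSO = 100%, bortezomib 9.2 uM final = 0%.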

[12] = High-throughput drug toxicity screening in the BPDCN cell line Cal-1 (AID 1224825); conditions: Cal-1 BPDCN cell viability, qHTS; at 45.8 µM (top of the series) unless noted
Outline: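 Exponentially growing Cal-1 cells, 500 per well in phenol red-free RPMI with 10% FBS, were exposed to compounds for 48 h at 37 °C, 5% CO2. Viability was read by CellTiter-Glo luminescence and normalised to DMSO (100%) and 9.2 uM bortezomib (0%).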

[13] = qHTS assay for measurement of the activity of small molecule inhibitors on Zika virus induced Caspase-3 activity in human iPSC derived neural progenitor cells (hNPCs) (AID 1224857; active means well fitted curve in the direction sought with a large enough effect; an effect the other way counts as inactive or inconclusive; further: nearly all actives have a fitted effect of over 65% in size; further: potency means the concentration at half of the fitted maximal effect)
Outline: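 Zika virus (2 FFU/cell) infection of human iPSC-derived NPCs, 6 h, following 1 h compound preincubation. Read-out: Caspase-Glo 3/7 luminescence.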

[14] = qHTS profiling for inhibitors of Plasmodium falciparum (3D7) proliferation (AID 743322);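 further: infected erythrocytes exposed to compound for 72 h before lysis; 100% = DMSO vehicle wells and 0% = 0.29 µM artemisinin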; conditions: P. falciparum 3D7 proliferation; at 28.7 µM (top of the series)
Outline: as §1

[15] = qHTS profiling for inhibitors of Plasmodium falciparum (DD2) proliferation (AID 743323); conditions: lower = more inhibition; at 28.7 µM (top of the series)
Outline: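 P. falciparum Dd2-infected erythrocytes (0.3% parasitemia, 2.5% hematocrit) exposed 72 h at 37 C, 5% CO2. Lysis with SYBR Green, overnight at room temperature, fluorescence 485/535 nm; normalized to 0.29 uM artemisinin and DMSO.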

[16] = qHTS profiling for inhibitors of Plasmodium falciparum (HB3) proliferation (AID 743324; active means well fitted curve in the direction sought with a large enough effect; an effect the other way counts as inactive or inconclusive;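 further: 100% = DMSO vehicle wells and 0% = artemisinin-treated control wells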); conditions: Plasmodium falciparum HB3 blood-stage proliferation; at 28.7 µM (top of the series)
Outline: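 P. falciparum HB3 grown in erythrocytes (0.3% parasitemia, 2.5% hematocrit final) with compound for 72 h at 37 C, 5% CO2. Parasite DNA detected by SYBR Green after saponin/triton lysis overnight; normalized to 0.29 uM artemisinin and DMSO.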

SMILES | outcome [1] | Potency [2] | outcome [3] | outcome [4] | outcome [5] | max response [6] | parasite growth, % of DMSO control [7] | parasite growth remaining, % of DMSO control (lower = more inhibition) [8] | parasite growth, % of control (lower = inhibition) [9] | growth, % of control [10] | cell viability, % of control (lower = more cytotoxic) [11] | viability (% of control) [12] | Potency [13] | remaining parasite growth % (stronger effect = lower value) [14] | activity, percent of control [15] | remaining proliferation (% of control), lower = more inhibition [16] | Potency [6]
O=c1c2ccccc2nc2n1CCc1c-2[nH]c2ccccc12 | inactive | 0.82 µM (active) | inactive | inactive | inactive | 16.8% (inactive) | 85.9% | 88.1% | 167% | 85.6% | 35% | 72.9% | 13.2 µM (active) | – | – | – | –
CC(C)=CCCC(C)=CCCC(C)=CCSc1ccccc1C(=O)O | – | – | – | – | – | 2.41% (inactive) | 22.6% | 25.3% | 33.1% | 15.5% | 9.26% | 19% | inactive | 101% | 118% | 92% | –
CN1CCC(CNc2ccc3ncc(-c4cccc(OC(F)(F)F)c4)n3n2)CC1 | – | – | – | – | – | – | 5.42% | – | 10.4% | 8.22% | 11.1% | 7.35% | inactive | -1.19% | -0.747% | – | 9.35 µM (active)
C=CC(=O)Nc1cccc(Oc2nc(Nc3ccc(N4CCN(C)CC4)cc3OC)ncc2Cl)c1 | – | – | – | – | – | – | 10.5% | 15.1% | 26.7% | 4.13% | 8% | 16.3% | inactive | 5.98% | 12.5% | 6.16% | 14.8 µM (active)
C[C@]1(CO)CN(c2cc(C(=O)Nc3ccc4c(c3)-c3c(c(C(N)=O)nn3-c3ccc(F)cc3)CC4)c(Cl)cn2)C[C@@]1(C)CO | – | – | – | – | – | -20.6% (inactive) | 11.4% | – | 38.3% | 9.48% | 27.2% | 6.89% | inactive | 50.5% | 56.4% | 6.49% | –
c1ccc2c(CCNc3ccc(Nc4ccncc4)cc3)c[nH]c2c1 | – | – | – | – | – | – | 11.1% | 10.6% | 6.39% | 5.7% | 5.37% | 3.61% | inactive | 1.57% | 6.37% | -0.777% | 9.35 µM (active)
O=C(O)c1ccc2c(c1)nc(Nc1cccc(Cl)c1)c1ccncc12 | – | – | – | – | – | 35.3% (inactive) | 6.23% | 9% | 9.96% | 4.4% | 84.5% | 72.1% | inactive | 9.86% | 12.2% | -0.0167% | –
Nc1nccc(Oc2ccc(NC(=O)c3c[nH]cc(-c4ccc(F)cc4)c3=O)cc2F)c1Cl | – | – | – | – | – | -5.48% (inactive) | 4.72% | 50.4% | 8.39% | 6.32% | 7.66% | 5.21% | inactive | 7.57% | 18.6% | 1.21% | –
